Consider 114 molecules from PubChem BioAssay AID488969 (Vanderbilt High Throughput Screening Facility, 2010).

Where “and” joins values, the source holds several entries; their conditions need not be identical. Equal values may be shown once. Over roughly 110,000 compounds, “z-score” has its median near -0.1; the highest 2% begin near 2. Only a selection was taken, and the highest values are over-represented in it overall. Calls of active or inactive are those of the source.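 Rule for the calls: active = z-score in the third read window above 3 or below -3; inactive = the rest.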

Sequence of Metabotropic glutamate receptor 8 (Rattus norvegicus) (P70579 whole entry, looked up): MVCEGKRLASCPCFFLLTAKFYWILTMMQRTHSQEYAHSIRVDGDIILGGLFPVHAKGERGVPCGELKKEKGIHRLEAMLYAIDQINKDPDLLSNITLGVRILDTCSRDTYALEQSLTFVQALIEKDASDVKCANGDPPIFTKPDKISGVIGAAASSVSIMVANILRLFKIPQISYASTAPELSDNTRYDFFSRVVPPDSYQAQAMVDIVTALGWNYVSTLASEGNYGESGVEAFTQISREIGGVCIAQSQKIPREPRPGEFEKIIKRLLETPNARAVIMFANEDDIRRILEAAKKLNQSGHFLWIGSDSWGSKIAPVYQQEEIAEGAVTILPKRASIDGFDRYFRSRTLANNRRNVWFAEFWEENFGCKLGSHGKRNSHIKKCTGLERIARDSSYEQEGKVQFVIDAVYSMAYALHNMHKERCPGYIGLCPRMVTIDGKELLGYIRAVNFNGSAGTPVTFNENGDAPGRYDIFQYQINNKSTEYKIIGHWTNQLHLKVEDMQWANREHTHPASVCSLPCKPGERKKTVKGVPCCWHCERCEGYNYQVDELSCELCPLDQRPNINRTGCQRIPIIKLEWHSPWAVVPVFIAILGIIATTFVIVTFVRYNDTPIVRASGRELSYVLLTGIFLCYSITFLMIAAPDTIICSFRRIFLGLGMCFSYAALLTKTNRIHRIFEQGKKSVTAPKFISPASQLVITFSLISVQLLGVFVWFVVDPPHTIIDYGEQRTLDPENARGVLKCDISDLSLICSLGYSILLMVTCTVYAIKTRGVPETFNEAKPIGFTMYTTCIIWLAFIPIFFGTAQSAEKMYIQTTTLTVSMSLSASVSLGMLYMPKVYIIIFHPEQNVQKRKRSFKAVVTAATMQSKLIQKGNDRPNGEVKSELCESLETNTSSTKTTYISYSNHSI

This test concerns the target Metabotropic glutamate receptor 8 (Rattus norvegicus) (UniProt P70579). The experiment in a line: rat mGluR8 modulators via GIRK flux, primary screen, cell-based, thallium flux, HTS (AID 488969). To be noted: HEK293 rat mGluR8, GIRK (G protein-gated inwardly rectifying potassium channel) thallium flux, FluoZin2; at 10 µM; stronger effect = higher value; submaximal glutamate (EC20) added with thallium.
Molecule `COc1ccc(-c2cc(C#N)nc(N3CCN(c4ccccc4)CC3)n2)cc1` had a z-score of -0.103.

In the case of `Cc1ccc(NC(=O)COc2cccnc2[N+](=O)[O-])cc1S(=O)(=O)N1CCCCC1`, the z-score was 4.45 (active).

As for `O=C(NCc1cn(-c2ccccc2)nc1-c1ccccc1)c1cccc([N+](=O)[O-])c1`, the z-score amounted to -0.314.

Take `CC(C)CCNC(=O)CO/N=C/c1ccccc1OC(F)F`: the z-score was -0.572.

On to `Cc1ccccc1CSc1nnc(NC(=O)C2COc3ccccc3O2)s1` (centres undefined), for which the z-score was 0.0129.

With `CCOc1ccc(N2C(=O)/C(=C/c3cccs3)N(CC(=O)OC)C2=S)cc1`, the z-score was -0.17.

The molecule `Cc1ccc2cc(S(=O)(=O)NCCCC(=O)O)ccc2c1` returned a z-score of -0.0725.

`CCOc1ccccc1NC(=O)c1cccc(NC(=O)c2ccco2)c1` registered a z-score of -0.729.

`CCCCNc1ccc2nsnc2c1[N+](=O)[O-]` displayed a z-score of -0.137.

Turning to `O=C(Cc1cc(=O)[nH][nH]1)N/N=C/C(Cl)=C/c1ccccc1`, the z-score was -0.191 and -0.199.

Molecule `N/C(=N\c1nc2ccccc2o1)NC(=O)c1ccccc1` came in with a z-score of -0.339.

Take `COc1cc(C2C(Oc3ccccc3C)C(=O)N2Cc2ccc(F)cc2)cc(OC)c1OC` (centres undefined): the z-score is -0.106.

In turn, `O=C(Nc1ccccc1C(=O)O)c1cccc(F)c1` had a z-score of -0.262.

For `Cc1ccc(S(=O)(=O)N2CC(O)CC2C(=O)Nc2ccc3c(c2)CCC3)cc1` (centres undefined), the z-score worked out at 2.07.

Consider `Cc1ccc(Cl)cc1NC(=O)CC(O)(C(F)(F)F)C(F)(F)F`, for which the z-score is -2.38.

The molecule `Cc1ccc(-c2ccc(CCC(=O)O)n2C(C)C)cc1` registered a z-score of -0.00219.

Turning to `CCOc1cc(N2CCOCC2)c(OCC)cc1NC(=O)COC(=O)CCc1c[nH]c2ccccc12`, the z-score was 8.03 (active).

Regarding `COc1ccc(-c2noc(-c3cc(Cl)ccc3Cl)n2)cc1OC`, the z-score is 3.41 (active).

Take `COc1cc(C=O)ccc1OS(=O)(=O)c1ccccc1[N+](=O)[O-]`: the z-score amounted to -0.429.

`CCOC(=O)C1=C(CSc2nc(-c3ccccc3)ccc2C#N)OC(N)=C(C#N)C1c1cccnc1` (centres undefined) yielded a z-score of -0.107.

The molecule `CCCN(/C=N/c1sc2c(c1C#N)CCCCC2)CCC` displayed a z-score of -0.155.

As for `CCc1ccc(/C=C/C(=O)c2c(C)cc(C)[nH]c2=O)cc1`, the z-score is -0.106.

`O=C(NC(=S)N1CCN(c2ccc([N+](=O)[O-])cc2Cl)CC1)c1ccco1`: the z-score was determined as 1.05.

In turn, `CSc1nc2cc(Cl)ccc2s1` came in with a z-score of -0.233.

In turn, `CCCCNC(=O)CCn1c(=O)c2ccccc2n(Cc2ccc(F)cc2)c1=O` returned a z-score of -0.407.

For the molecule `COC(=O)c1ccc(/C=N\N2CCN(Cc3ccc(C)cc3)CC2)cc1`, the z-score is -0.269.

Take `Cc1cccc(C)c1NC1=NC(=S)N(c2ccc(N(C)C)cc2)C1(C)C`: the z-score turned out to be 1.87.

`COc1ccccc1NC(=O)CSc1nnc(-c2ccccn2)n1Cc1ccco1` showed a z-score of -1.55.

As for `CCCN1C(=O)/C(=C/c2ccc(N3CCCC3)c(C)c2)NC1=S`, the z-score is 11 (active).

In turn, `COc1ccc(S(=O)(=O)N2CCN(C3Cc4ccccc4C3)CC2)cc1` registered a z-score of -0.439.

In the case of `CN(C)C=NC(=O)c1ccc([N+](=O)[O-])c(CS(=O)(=O)c2ccc(Cl)cc2)c1`, the z-score is -0.0395.

For `CCCCn1c(Nc2ccccc2)nc2ccccc21`, the z-score was 0.15.

On to `COc1cc(-c2nnc(SCC(=O)N3CCCC3)o2)cc(OC)c1OC`, for which the z-score turned out to be 2.2.

With `Cc1ccc(NC(=O)N2CCC(C(=O)NCc3ccccc3)CC2)cc1`, the z-score was -0.545.

Regarding `Nc1cc2c(cc1C(=O)c1ccccc1)OCCO2`, the z-score is 0.199.

In the case of `CC1CC1C(=O)NCCc1ccc(Cl)cc1` (centres undefined), the z-score is 1.05.

Regarding `COc1ccc(OC)c(S(=O)(=O)NCc2csc(-c3ccccc3)n2)c1`, the z-score was determined as -0.245.

Take `O=C(NCc1ccccc1F)c1cccs1`: the z-score was -0.158.

`CCCC(=O)NC(=S)NNC(=O)c1ccc([N+](=O)[O-])cc1` displayed a z-score of -0.394.

In turn, `CCOc1ccccc1N1CCN(Cc2cccc(OC)c2O)CC1` gave a z-score of -0.0607.

`O=C(OCc1ccccc1)C1=[N+]([O-])OC(C(=O)OCc2ccccc2)C1c1c[nH]c2ccccc12` (centres undefined): the z-score was -0.556.

For `Cc1ccc(/C=N/Nc2nc(Cl)c(Cl)cc2Cl)s1`, the z-score was 3.84 (active).

For the molecule `COc1ccc(CCCC(=O)NC2CCCCC2)cc1`, the z-score is -0.301.

With `CC(=O)Nc1nc(-c2ccccc2)c(-c2ccccc2)o1`, the z-score is -0.185.

Consider `Cc1cc(Cl)c(S(=O)(=O)N2CCCCCC2)cc1OCC(N)=O`, for which the z-score was 1.66.

Regarding `Cc1cc(Cl)ccc1OCc1n[nH]c(=S)n1C1CCCCC1`, the z-score was 7.67 (active).

In turn, `COCc1nnc(NC(=O)c2cccs2)s1` came in with a z-score of -0.0696.

Molecule `CCOC(=O)CC(=O)CSc1nc2c(cc1C#N)CCCCC2` registered a z-score of 1.09.

With `CC(C)Sc1nc(C(F)(F)F)cc(=O)n1-c1ccccc1`, the z-score is 0.426.

Regarding `CN(CCCC(=O)NCc1ccco1)S(=O)(=O)c1ccccc1`, the z-score turned out to be 2.39.

The molecule `C=CCNCc1cccn1-c1sc2c(c1C#N)CCCC2` yielded a z-score of 2.43.

With `CCCCN(CCCC)C(=S)N/N=C/c1c(C)[nH]n(-c2ccccc2)c1=O`, the z-score is 10.4 (active).

As to `C/C(=N\Nc1cc(-c2ccccc2)nc(-c2ccc(Br)cc2)n1)c1cccc(N)c1`, the z-score worked out at -0.0597.

With `CN1CCN(C(=O)c2ccccc2N(Cc2ccccc2)S(=O)(=O)c2ccccc2)CC1`, the z-score worked out at -0.185.

On to `COc1ccc(C(=O)NC(=S)NC(C)(C)C)cc1Br`, for which the z-score amounted to 0.436.

`COc1ccccc1CNC(=S)NCCc1ccccc1` yielded a z-score of -0.133.

`Cc1cc(/C=C2\C(=N)N3C(SCc4ccccc4)=NSC3=NC2=O)c(C)n1Cc1ccccc1` had a z-score of 0.143.

On to `CNC(=S)N1CCN(C(=O)C2CCCO2)CC1` (centres undefined), for which the z-score was -0.25.

For the molecule `Cc1cccc(NC(=O)c2cccs2)n1`, the z-score is 0.965.

As to `Cc1nc(N)nc(OCC(F)(F)C(F)F)c1Br`, the z-score was -0.145.

As to `Cc1ccc(C)c(NC(=S)N=Nc2c(O)n(C)c3ccc(S(=O)(=O)N4CCOCC4)cc23)c1`, the z-score is 4.13 (active).

`OC(CNCC1CCCO1)Cn1c2ccc(Cl)cc2c2cc(Cl)ccc21` (centres undefined) came in with a z-score of 0.381.

In turn, `CC(C)NC(=O)/C(=C/c1ccco1)c1ccccc1` displayed a z-score of 2.43.

For the molecule `CCc1nnc(NC(=O)CCc2ccc(C)o2)s1`, the z-score was determined as 0.332.

With `CN(C1CCCCC1)S(=O)(=O)c1ccc2c(c1)c(=O)c(C(=O)N1CCc3ccccc3C1)cn2C`, the z-score was -1.33.

On to `CCN(CC)S(=O)(=O)c1cccc(C(=O)N2CC(O)CC2C(=O)OC)c1` (centres undefined), for which the z-score is -0.00902.

Consider `O=C(NC(=S)NC(=O)c1ccccc1F)c1ccccc1F`, for which the z-score is 0.339.

The molecule `CN(C)/C=N/c1c(C#N)cnn1-c1ncnc2sc(-c3ccccc3)cc12` yielded a z-score of 0.831.

`CCOC(=O)c1c(-c2ccc(C)cc2)csc1NC(=S)NC(=O)c1ccccc1` displayed a z-score of 0.153.

`N#C/C(=C\c1ccccc1)C(=O)Nc1cc(S(=O)(=O)N2CCOCC2)ccc1N1CCCC1` came in with a z-score of -0.0157.

As for `CCOC(=O)c1c(CNCCN(CC)CC)n(C)c2cc(Br)c(OC)cc12`, the z-score is 3.02 (active).

In turn, `FC(F)(F)c1cccc(NC(=S)Nc2ccc(Cl)cc2Cl)c1` showed a z-score of 1.29.

For the molecule `CCOCC(=O)Nc1nnc(Cc2ccc(OC)cc2)s1`, the z-score was found to be -0.115.

Molecule `COc1ccc(S(=O)(=O)N(CC(=O)N2CCN(c3ccccc3)CC2)c2ccccc2)cc1` gave a z-score of 2.25.

In turn, `O=C1C=C(NCc2ccco2)CCC1` registered a z-score of 2.

`COC(=O)c1cc2c(s1)-c1ccccc1OC2` returned a z-score of -0.0119.

Regarding `Cc1ccc(Nc2c(-c3ccc(C)o3)nc3cnccn23)cc1`, the z-score was found to be 2.11.

For the molecule `O=C(COC(=O)Cn1cnc2ccccc2c1=O)Nc1ccc(Cl)c(C(F)(F)F)c1`, the z-score is -0.01.

Consider `Cc1ccc2c(c1)c1c(n2CC(O)Cn2c(C)nc3ccccc32)CCCC1` (centres undefined), for which the z-score is -0.427.

As to `CCCn1c(SC(C(=O)Nc2cc(C)ccc2OC)c2ccccc2)nc2ccccc2c1=O` (centres undefined), the z-score is 3.61 (active).

In the case of `COc1ccc(CNC(=O)C(NC(C)=O)C(=O)Nc2ccc(OC)cc2)cc1` (centres undefined), the z-score was -0.149.

On to `CCC1CCCCN1S(=O)(=O)c1ccc(C(=O)Nc2nnc(-c3ccccc3Cl)o2)cc1` (centres undefined), for which the z-score was 1.12.

On to `O=C(NC(C(=O)N/N=C/c1c2ccccc2cc2ccccc12)c1n[nH]c(=O)c2ccccc12)c1ccccc1` (centres undefined), for which the z-score was -0.183.

The molecule `CCOC(=O)c1ccc(NS(=O)(=O)c2ccc(SC)cc2)cc1` had a z-score of -0.12.

Consider `CCCN(CCC)c1nc2ccccc2nc1C(C#N)C(=O)OC(C)COC` (centres undefined), for which the z-score was -3.86 (active).

The molecule `C=CCN(Cc1cccc(OC)c1OC)S(=O)(=O)N(C)C` had a z-score of -0.164.

Turning to `CN(Cc1nc(-c2ccncc2)no1)S(=O)(=O)c1ccccc1`, the z-score came to 0.00952.

On to `S=C1Nc2cc(Cl)ccc2Sc2ccccc21`, for which the z-score was 11.3 (active).

`Cc1cccc(NC(=S)NCCN2CCOCC2)c1C`: the z-score was determined as -0.235.

`COc1cccc(NC(=O)N(CCCN2CCOCC2)C(C)c2cc3ccccc3o2)c1` (centres undefined) displayed a z-score of -2.21.

On to `Cc1ccc(-c2nnn(CC(=O)N3CCCCC3)n2)c(-n2cnnn2)c1`, for which the z-score was 3.32 (active).

For `COc1ccc(/C=N/NC(=O)CSc2nnc(C)n2-c2ccccc2)c(OC)c1OC`, the z-score was -0.14.

Consider `C/C(=N/NC(=O)c1ccc2c(c1)OCO2)c1ccc(NC(=O)C(F)(F)F)cc1`, for which the z-score was -0.151.

`COc1cc(C2Nn3c(nnc3-c3ccccc3OC)S2)ccc1O` (centres undefined) yielded a z-score of -0.0272.

Turning to `Cc1ccc(S(=O)(=O)c2nc(C(C)(C)C)oc2N2CCOCC2)cc1`, the z-score is -0.0758.

For the molecule `Fc1cccc2sc(Nc3nc4cc5c(cc4s3)OCCO5)nc12`, the z-score came out at 2.25.

The molecule `COc1ccccc1NC(=S)NNC(=S)Nc1ccc(OC(F)F)cc1` yielded a z-score of -0.345.

In turn, `Cc1oc2c(C)c3oc(=O)c4c(c3cc2c1C)CCC4` showed a z-score of -0.532.

In turn, `Cc1nn2c(CN(C(=O)COc3ccccc3)c3ccccc3)nnc2c2ccccc12` returned a z-score of -0.835.

`Cc1cc2oc(C(=O)N(Cc3ccccc3)C3CCS(=O)(=O)C3)cc(=O)c2cc1Cl` (centres undefined) yielded a z-score of -0.141.

`COc1ccccc1OCC(=O)NNC(=S)NC(=O)c1ccco1` came in with a z-score of 0.0517.

For the molecule `CCCCn1nnnc1NCc1cccs1`, the z-score was -1.89.

The molecule `O=C(O)CCCCCNc1nc(=S)[nH]c2ccccc12` registered a z-score of 0.209.

`Cc1cc(=O)[nH]c(SCC(=O)N2CCCc3ccccc32)n1`: the z-score is 0.265.

`CCOC(=O)CSc1nnc(Cc2ccccc2)n1-c1cccc(Cl)c1` had a z-score of -0.436.

Take `O=C(NC1CCc2ccccc21)C1CCN(S(=O)(=O)c2ccc(Cl)cc2)CC1` (centres undefined): the z-score amounted to 2.31.

In the case of `O=C(NC(=S)Nc1nc2c(ccc3ccccc32)s1)c1cccs1`, the z-score is 2.78.

Turning to `CCc1ccc(C(=O)CSC2=C(C#N)C(c3ccco3)C(C(C)=O)=C(C)N2)cc1` (centres undefined), the z-score was -0.295.

Molecule `COc1ccc2occ(C(=O)c3cccs3)c2c1` came in with a z-score of 0.191.

As for `Cc1ccc2[nH]c3c(=O)n(CCC4=CCCCC4)cnc3c2c1`, the z-score is -0.447.

`O=C(CCNC(=O)Cn1ccc2ccccc2c1=O)NCCN1CCN(c2cccc(Cl)c2)CC1`: the z-score is -0.463.

Turning to `Cn1c(=O)oc2cc(S(=O)(=O)N3CCC(C(=O)NCc4cccs4)CC3)ccc21`, the z-score was 0.158.

Molecule `N=c1ncn(CC(O)CO)c2nc(N3CCOCC3)[nH]c12` (centres undefined) registered a z-score of -0.0516.

`Cc1[nH]n(-c2ccc([N+](=O)[O-])cc2)c(=O)c1N=Nc1nc2ccccc2s1` had a z-score of 2.47.
